GPT2 inhibitor: inhibitors of human GPT2 alanine aminotransferase | Potency, µM (titrated, usually from 57.7 µM), actives largely listed as inhibitors | 0.25% of 100,000 active | Recombinant GPT2, coupled pyruvate oxidase/HRP Amplex Red fluorescence | AID 1671188; note: nearly all actives have a fitted effect of over 60% in size
Target sequence (Q8TD30 whole entry, looked up): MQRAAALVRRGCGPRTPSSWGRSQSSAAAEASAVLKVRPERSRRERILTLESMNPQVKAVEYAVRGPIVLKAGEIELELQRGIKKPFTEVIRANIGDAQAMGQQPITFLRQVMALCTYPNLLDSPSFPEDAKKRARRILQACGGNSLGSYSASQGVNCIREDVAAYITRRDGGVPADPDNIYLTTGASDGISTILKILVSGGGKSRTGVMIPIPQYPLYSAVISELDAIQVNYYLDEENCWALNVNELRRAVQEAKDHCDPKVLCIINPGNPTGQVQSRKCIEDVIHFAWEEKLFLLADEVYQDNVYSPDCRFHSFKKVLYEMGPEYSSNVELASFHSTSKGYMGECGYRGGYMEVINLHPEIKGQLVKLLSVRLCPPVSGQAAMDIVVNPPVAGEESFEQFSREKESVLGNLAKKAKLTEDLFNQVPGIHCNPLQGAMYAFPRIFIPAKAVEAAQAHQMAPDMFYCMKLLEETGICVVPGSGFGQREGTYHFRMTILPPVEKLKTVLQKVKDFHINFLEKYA
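Inhibition is scored from Amplex Red fluorescence generated when pyruvate oxidase and HRP act on pyruvate released by GPT2. Reactions contain 10ng/uL enzyme, 250uM a-KG and 2mM L-alanine and run 30 min at room temperature.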
HEK293 tox: HEK 293 cell cytotoxicity | AID 1345083 | Potency, µM (highest dose often 115 µM), most hits filed as inhibitors | 6.6% of 94,000 active | HEK 293 viability, ATP luminescence (CellTiter-Glo), 48-72 h; note: nearly all actives have a fitted effect of over 60% in size
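Cytotoxicity was scored by loss of ATP-coupled luminescence (CellTiter-Glo) in HEK 293 cells. Compound treatment ran 48 or 72 hr at 37 degree Celsius, 5% CO2, 95% humidity.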
NPR1 antag: antagonists of human natriuretic peptide receptor Npr1; P16066; HEK293 hNpr1 GloSensor cGMP, ANP-stimulated luminescence; Potency, µM (highest dose often 46.3 µM), actives largely listed as inhibitors; 1.6% of 76,000 active; AID 1347048; calls by dose curve; note: nearly all actives have a fitted effect of over 60% in size
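Compound pre-incubated 30 min at room temperature on GloSensor-loaded HEK293 cells stably carrying hNpr1 and the pGS-40F cGMP biosensor. Stimulation uses hNppA at 0.1 nM final; luminescence is taken at baseline and 20 min post-agonist.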
Luciferase inh: Photinus pyralis luciferase inhibition | AID 1347043 | 2.5% of 76,000 active | Potency, µM (highest dose often 115 µM), most hits filed as inhibitors | P08659 | purified P. pyralis luciferase, luminescence, biochemical; note: nearly all actives have a fitted effect of over 65% in size
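Purified 10nM P. pyralis luciferase with 10uM D-luciferin and 10uM ATP in 50mM Tris acetate pH 7.5, 10mM Mg acetate, 0.01% Tween-20, 0.05% BSA. qHTS titration; luminescence read by CCD imager.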
NIH3T3 tox: NIH 3T3 cell cytotoxicity; NIH 3T3 viability, CellTiter-Glo ATP luminescence, 48-72 h; Potency, µM (highest dose often 96.7 µM), actives largely listed as inhibitors; 4.3% of 94,000 active; AID 1345082; note: nearly all actives have a fitted effect of over 55% in size
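Cytotoxicity is measured as loss of cellular ATP: NIH 3T3 cells (400/well) are exposed to compound for 48 or 72 hr at 37 °C, then CellTiter-Glo luminescence is imaged after 10 min at room temperature.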
Each line names hits and unclear results; the compound was inactive in the other large screens; ! = not confirmed by another sample. Compounds with a hit are over-represented: about 10% of the library has one in this group of screens. Unless noted, calls come from the whole dose curve; as a rule, active = well fitted curve in the direction sought with a large enough effect; inconclusive = small, poorly fitted or top-dose-only effect, or another doubt; inactive = no such curve, though single readings can be large; an effect the other way counts as inactive or inconclusive.

Cc1ccc2c(n1)OC(COc1ccccc1)CN(Cc1cccs1)C2=O (configuration not stated)	HEK293 tox inconclusive, NIH3T3 tox inconclusive (no result: NPR1 antag, Luciferase inh)
COc1ccc(-c2ccc3c(c2)C(=O)N2CC[C@H](NC(=O)c4cccs4)[C@H]2C(=O)N3)c(OC)c1	HEK293 tox inconclusive, Luciferase inh inconclusive
COCc1ccc2c(c1)c(OC(C)(C)C(=O)NCc1ccncc1)nn2Cc1cccnc1	NIH3T3 tox inconclusive
CC(C)NC(=O)c1cc(-c2ccccc2C(F)(F)F)nc2c1cnn2C	NIH3T3 tox inconclusive (no result: GPT2 inhibitor, NPR1 antag, Luciferase inh)
CSc1ncc(CN2CCOC(Cc3cccc(C(F)(F)F)c3)C2)cn1 (configuration not stated)	HEK293 tox 22.4µM, NIH3T3 tox 28.2µM
COc1ccc(CN2Cc3cc(NC(=O)c4ccccc4F)ccc3OC(C)C2=O)c(OC)c1 (configuration not stated)	HEK293 tox 35.5µM, NIH3T3 tox inconclusive
COC(=O)N[C@H]1[C@H](OC(=O)c2ccccc2)[C@@H]2O[C@H]1c1ccccc12	HEK293 tox inconclusive, NIH3T3 tox inconclusive (no result: NPR1 antag, Luciferase inh)
CC(C)CN1CCN(C(=O)CCC[C@H]2NC[C@@H]3C[C@H]2CN(Cc2ccccc2)C3)CC1	none
COc1ccc(CNC(=O)N2CCC(Cc3ncc(C)n3C(C)C)C2)cc1 (configuration not stated)	none
CC(C)CCN(C)Cc1cccc(C(F)(F)F)c1	none (no result: NPR1 antag, Luciferase inh)
COc1ccc(-c2nc(CC3CCN(C(=O)c4ccnn4C)C3)no2)cc1 (configuration not stated)	HEK293 tox inconclusive, NPR1 antag inconclusive, NIH3T3 tox inconclusive
CCc1nc2c(c(-c3ccc(O)cc3)n1)CCN(C(=O)NC1CCCC1)CC2	HEK293 tox inconclusive (no result: NPR1 antag, Luciferase inh)
O=C(C1CCCC1)N1CCN(CCn2nc3n(c2=O)CCCC3)CC1	none (no result: GPT2 inhibitor, NPR1 antag, Luciferase inh)
CC(C)NC(=O)N1CCC(Oc2ccccc2-c2nc(-c3ccccc3)no2)C1 (configuration not stated)	HEK293 tox inconclusive, Luciferase inh inconclusive, NIH3T3 tox inconclusive
COc1ccc(C(=O)N2CC(Oc3ccc(F)cc3C)C2)cc1	HEK293 tox inconclusive, NIH3T3 tox inconclusive
Cc1ccc(Cn2c(C3CCN(C(=O)COc4cccc(C)c4)CC3)n[nH]c2=O)cc1	none
COc1ccc(C(=O)NC2CCCN(c3ccc4nnc(-c5ccccc5)n4n3)C2)cc1 (configuration not stated)	HEK293 tox 22µM, NIH3T3 tox inconclusive (no result: GPT2 inhibitor, NPR1 antag, Luciferase inh)
CCOc1ccc(-c2cc3c(=O)n(CCNC(=O)c4ccc(C#N)cc4)ccn3n2)cc1	Luciferase inh inconclusive
Clc1cc(NCC2CCCCCC2)n2nccc2n1	HEK293 tox inconclusive, NIH3T3 tox 31.6µM
Cn1cc(CN2CCOCCNC(=O)CC2)c2ccccc21	NIH3T3 tox inconclusive
COCCCNC(=O)c1ccc2nnc(-c3ccc(OC(F)(F)F)cc3)n2c1	none (no result: NPR1 antag, Luciferase inh)
O=C(Nc1cc(F)ccc1Cl)c1cc2n(n1)CC(c1ccc3c(c1)OCO3)OC2 (configuration not stated)	HEK293 tox inconclusive, Luciferase inh inconclusive
O=C1CC2(CCN(C(=O)C3CCN(C(=O)Cc4cccc(Cl)c4)CC3)CC2)Oc2ccccc2N1	HEK293 tox 40µM, NIH3T3 tox inconclusive (no result: NPR1 antag, Luciferase inh)
Cc1nn(CCC#N)c(C)c1[C@@H]1C=C[C@@H](NCc2ccc(C(C)C)cc2)C1	HEK293 tox 71µM, NIH3T3 tox inconclusive
O=C(NCc1ccccc1Cl)C1CCCN(Cc2cccc(-c3ccsc3)c2)C1 (configuration not stated)	HEK293 tox 22µM, NIH3T3 tox 13µM (no result: GPT2 inhibitor, NPR1 antag, Luciferase inh)
Cc1ccc(NC(=O)Cn2c(N3CCC(C)CC3)nc(C)cc2=O)c(C)c1	HEK293 tox inconclusive, NIH3T3 tox inconclusive
COc1ccc(-c2cc(N3CCCN(C(=O)C4(c5ccc(OC)cc5)CC4)CC3)n[nH]2)cc1	GPT2 inhibitor inconclusive, HEK293 tox 45µM, NPR1 antag inconclusive, NIH3T3 tox inconclusive
CN(Cc1cccc(C(F)(F)F)c1)C(=O)Cc1cccc(Cl)c1	HEK293 tox inconclusive, Luciferase inh inconclusive
CN1CCN(C(=O)c2cn3cc(-c4ccc(F)cc4)sc3n2)CC1	HEK293 tox inconclusive, NIH3T3 tox 79.4µM (no result: NPR1 antag, Luciferase inh)
COCC1CN(C2CCC2)CC12CCN(C(=O)Cc1cccc(F)c1)CC2 (configuration not stated)	HEK293 tox 50µM, NIH3T3 tox inconclusive
O=C(c1ccccc1F)N1CCC(Oc2ncccc2C(=O)N2CCCCC2)C1 (configuration not stated)	none
Cc1ccc(SC2CCN(Cc3cc4n(n3)CCNC4)CC2)cc1	HEK293 tox 14µM, NIH3T3 tox 14µM
Cc1noc(C)c1[S+](=O)([O-])N1CCC2(CC1)CC(c1cccc(C(F)(F)F)c1)=NO2	HEK293 tox inconclusive, NIH3T3 tox 4.5µM (no result: GPT2 inhibitor, NPR1 antag, Luciferase inh)
COCc1ccc2c(c1)c(OC(C)(C)C(=O)NCc1ccncc1)nn2Cc1cccc(OC)c1	HEK293 tox inconclusive, NIH3T3 tox 10µM
O=C(Nc1cccc(-n2cccn2)c1)C1CCCN(Cc2cccc(F)c2F)C1 (configuration not stated)	GPT2 inhibitor inconclusive, HEK293 tox 32µM, NIH3T3 tox inconclusive
Cc1ccc(CN2CCc3ncc(C(=O)NCCOc4ccccc4)n3CC2)o1	HEK293 tox 50.1µM, NIH3T3 tox 35.5µM
CN(Cc1cccc(C(F)(F)F)c1)C(=O)c1cccc(Cl)c1	HEK293 tox 100µM, NIH3T3 tox inconclusive
O=C(C1CCCC1)N1CCCC(C(=O)N2CCCC2c2nc3ccncc3[nH]2)C1 (configuration not stated)	none (no result: NPR1 antag, Luciferase inh)
COc1ccc(-n2nc(C3CCN(Cc4ccc(F)cc4)CC3)[nH]c2=O)cc1	HEK293 tox 18µM!, NIH3T3 tox inconclusive
O=C(NC1CCN(c2cc(-c3ccc(Cl)cc3)[nH]n2)C1)c1ccc(Br)o1 (configuration not stated)	GPT2 inhibitor inconclusive, HEK293 tox 35µM, NIH3T3 tox inconclusive
COc1ccc(Nc2ccnc(N3CCC(NC(=O)Cc4cccc(Cl)c4)CC3)n2)cc1	HEK293 tox 25µM, NIH3T3 tox 20µM (no result: NPR1 antag, Luciferase inh)
Cc1cccc(-c2noc([C@@H]3Cc4nc[nH]c4CN3Cc3cccc(C#N)c3)n2)c1	HEK293 tox inconclusive, NIH3T3 tox inconclusive
COc1ccccc1-c1nc2nccc(-c3ccco3)n2n1	Luciferase inh inconclusive
O=C(Nc1ccc(F)cc1)c1nc2sccn2c1-c1cccnc1	none (no result: NPR1 antag, Luciferase inh)
COc1ccc(Cn2c(=O)c(C(=O)N3CCN(C(=O)Cc4ccc(F)cc4)CC3)nc3cccnc32)cc1	HEK293 tox inconclusive (no result: NPR1 antag, Luciferase inh)
